Test results from the supplement of paper PMC10037445.
In all, about 2,900 compounds were measured (“NF-kB SEAP reporter activity, fold change vs agonist alone”: median about 0.99, highest 2% from about 2.6 on). This excerpt belongs to a sample that is enriched for the highest values.

Tests used:
RAW-Dual [1] = experiment: NF-kB SEAP reporter activity, fold change vs agonist alone; cytotoxicity flag (confluency mask): not cytotoxic; higher = enhanced NF-kB activity
Outline: (§1)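 RAW-Dual macrophages (50,000 cells/well in DMEM, 384-well plates) received 50 nL of library stock by pin tool, then a PRR agonist 1 h later, and were kept at 37 °C, 5% CO2. After 20 hours, supernatant was read for IRF by QuantiLuc luminescence and for NF-κB by QuantiBlue absorbance at 620 nm. Reporter activity is fold change over agonist-alone wells. Cytotoxic wells had IncuCyte confluency below 70% of agonist controls in both mask sets.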

RAW-Dual [2] = experiment: NF-kB SEAP reporter activity, fold change vs agonist alone; higher = enhanced NF-kB activity; conditions: cytotoxicity flag (confluency mask): not cytotoxic
Outline: as §1

[3] = agonist: ODN 1826 (TLR9) 0.5 ug/mL
[4] = agonist: Pam2CSK4 (TLR2/6) 0.1 ug/mL
[5] = agonist: Pam3CSK4 (TLR2/1) 0.1 ug/mL
[6] = library stock concentration (final ~1000-fold dilution): 10 mM, agonist: Imiquimod (TLR7) […]
[7] = library stock concentration (final ~1000-fold dilution): 10 mM, agonist: MPLA (TLR4) […]

CCC(C)C(NC(=O)C(CCCCN)NC(=O)C(CCC(=O)O)NN)C(=O)NC(CCC(N)=O)C(=O)NC(C)C(=O)NC(CCCCN)C(=O)N1CCCC1C(=O)NC(C)C(=O)C(=O)C(CC(C)C)NC(=O)C(CCC(N)=O)NC(=O)C(NC(=O)C(NC(=O)C(CCCNC(=N)N)NC(=O)C(Cc1ccccc1)NC(=O)C(CCCCNNC(Cc1ccccc1)C(=O)NC(CO)C(=O)NC(CCC(=O)O)C(=O)NC(CO)C(=O)NC(C(=O)NC(CC(N)=O)C(=O)NC(C=O)CO)C(C)O)NC(=O)C(Cc1ccccc1)NC(=O)C(CO)NC(=O)C(CCC(=O)O)NC(=O)C(CO)NC(=O)C(NC(=O)C(CC(N)=O)NC(=O)C(N)CO)C(C)O)C(C)C)C(C)O (centres undefined) (library stock concentration (final ~1000-fold dilution): 10 mM water)
NF-kB SEAP reporter activity (RAW-Dual [1]; agonist: LPS (TLR4) 0.1 ug/mL): 1.1
NF-kB SEAP reporter activity (RAW-Dual [1]; [3]): 1.16
NF-kB SEAP reporter activity (RAW-Dual [1]; [4]): 1.13
NF-kB SEAP reporter activity (RAW-Dual [1]; [5]): 1.74

CCC(C)C(NC(=O)C(CCCCN)NC(=O)C(CCC(=O)O)NN)C(=O)NC(CCC(N)=O)C(=O)NC(C)C(=O)NC(CCCCN)C(=O)N1CCCC1C(=O)NC(C)C(=O)C(=O)C(CC(C)C)NC(=O)C(CCC(N)=O)NC(=O)C(NC(=O)C(NC(=O)C(CCCNC(=N)N)NC(=O)C(Cc1ccccc1)NC(=O)C(CCCCNNC(Cc1ccccc1)C(=O)NC(CO)C(=O)NC(CCC(=O)O)C(=O)NC(CO)C(=O)NC(C(=O)NC(CC(N)=O)C(=O)NC(C=O)CO)C(C)O)NC(=O)C(Cc1ccccc1)NC(=O)C(CO)NC(=O)C(CCC(=O)O)NC(=O)C(CO)NC(=O)C(NC(=O)C(CC(N)=O)NC(=O)C(N)CO)C(C)O)C(C)C)C(C)O (centres undefined)
NF-kB SEAP reporter activity (RAW-Dual [2]; library stock concentration (final ~1000-fold dilution): 10 mM water, agonist: Imiquimod (TLR7) […]): 0.927
NF-kB SEAP reporter activity (RAW-Dual [2]; library stock concentration (final ~1000-fold dilution): 10 mM water, agonist: MPLA (TLR4) […]): 1.03

O=c1cc(-c2ccc(O)cc2)oc2c(C3OC(CO)C(O)C(O)C3O)c(O)cc(O)c12 (centres undefined) (library stock concentration (final ~1000-fold dilution): 10 mM)
NF-kB SEAP reporter activity (RAW-Dual [1]; agonist: LPS (TLR4) 0.1 ug/mL): 0.978
NF-kB SEAP reporter activity (RAW-Dual [1]; [3]): 0.919
NF-kB SEAP reporter activity (RAW-Dual [1]; [4]): 1
NF-kB SEAP reporter activity (RAW-Dual [1]; [5]): 1.31

O=c1cc(-c2ccc(O)cc2)oc2c(C3OC(CO)C(O)C(O)C3O)c(O)cc(O)c12 (centres undefined)
NF-kB SEAP reporter activity (RAW-Dual [2]; [6]): 0.887
NF-kB SEAP reporter activity (RAW-Dual [2]; [7]): 0.994

N#Cc1cc(N2CCC(C(=O)N3N=CCC3c3cc(F)cc(F)c3)CC2)ncn1 (centres undefined) (library stock concentration (final ~1000-fold dilution): 10 mM)
NF-kB SEAP reporter activity (RAW-Dual [1]; agonist: LPS (TLR4) 0.1 ug/mL): 1.25
NF-kB SEAP reporter activity (RAW-Dual [1]; [3]): 1.05
NF-kB SEAP reporter activity (RAW-Dual [1]; [4]): 0.796
NF-kB SEAP reporter activity (RAW-Dual [1]; [5]): 0.84

N#Cc1cc(N2CCC(C(=O)N3N=CCC3c3cc(F)cc(F)c3)CC2)ncn1 (centres undefined)
NF-kB SEAP reporter activity (RAW-Dual [2]; [6]): 1.09
NF-kB SEAP reporter activity (RAW-Dual [2]; [7]): 1.26

Cn1cc(-c2[nH]c3cc(NC(=O)C(N)C4CCCCC4)cc4c3c2C=NNC4=O)cn1 (centres undefined) (library stock concentration (final ~1000-fold dilution): 10 mM)
NF-kB SEAP reporter activity (RAW-Dual [1]; agonist: LPS (TLR4) 0.1 ug/mL): 3.51
NF-kB SEAP reporter activity (RAW-Dual [1]; [3]): 2.74
NF-kB SEAP reporter activity (RAW-Dual [1]; [4]): 1.6
NF-kB SEAP reporter activity (RAW-Dual [1]; [5]): 1.8

Cn1cc(-c2[nH]c3cc(NC(=O)C(N)C4CCCCC4)cc4c3c2C=NNC4=O)cn1 (centres undefined)
NF-kB SEAP reporter activity (RAW-Dual [2]; [6]): 2.17
NF-kB SEAP reporter activity (RAW-Dual [2]; [7]): 2.16
